From PubChem BioAssay
In the library only some 31% were active in any assay of this set; here they are far more common.
CYP2C9 activ = increases human cytochrome P450 2C9 activity; recombinant CYP2C9, luciferin-H conversion, luminescence; hits give high values; factor 1 = untreated enzyme, 0 = blocked; activation factor at 5 µM; P11712; 1.4% of 96,000 active;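 active = activation factor of 2 or more for CYP2C9 at a 5 µM dose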
CYP2C9 inhib = inhibitors of human CYP2C9; P11712; CYP2C9 Supersomes, luciferin-H conversion, luminescence; inhibition, % at 5 µM; 20% of 96,000 active; AID 777;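 active = blocking of liver enzyme CYP2C9 beyond about 50% at 5 µM, limit read from the data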
CYP2C19 act = cytochrome P450 2C19 (human) activation | recombinant CYP2C19, luciferin-H EGE luminescence; hits give high values; 0 = fully inhibited enzyme, 1 = untreated enzyme | activation factor at 5 µM | P33261 | AID 1025 | 96,000 tested, under 10 active;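 active = activation factor of at least 2 at 5 µM in the primary screen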
CYP2C19 inh = human CYP2C19 inhibition. P33261. CYP2C19 Supersomes, luciferin-H EGE luminescence, 30 min. inhibition, % at 5 µM. 21% of 96,000 active. AID 778;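 active = CYP2C19 inhibition above a set limit at 5 µM in the primary screen, cut at about 50% in these data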
PLAP act = activators of human placental alkaline phosphatase. 1.2% of 96,000 active. AID 696. purified PLAP enzyme, luminescent substrate read-out; hits give high values. activation fold at 20 µM; in the data active = activation fold above about 2
Target sequence (P05187 whole entry, looked up): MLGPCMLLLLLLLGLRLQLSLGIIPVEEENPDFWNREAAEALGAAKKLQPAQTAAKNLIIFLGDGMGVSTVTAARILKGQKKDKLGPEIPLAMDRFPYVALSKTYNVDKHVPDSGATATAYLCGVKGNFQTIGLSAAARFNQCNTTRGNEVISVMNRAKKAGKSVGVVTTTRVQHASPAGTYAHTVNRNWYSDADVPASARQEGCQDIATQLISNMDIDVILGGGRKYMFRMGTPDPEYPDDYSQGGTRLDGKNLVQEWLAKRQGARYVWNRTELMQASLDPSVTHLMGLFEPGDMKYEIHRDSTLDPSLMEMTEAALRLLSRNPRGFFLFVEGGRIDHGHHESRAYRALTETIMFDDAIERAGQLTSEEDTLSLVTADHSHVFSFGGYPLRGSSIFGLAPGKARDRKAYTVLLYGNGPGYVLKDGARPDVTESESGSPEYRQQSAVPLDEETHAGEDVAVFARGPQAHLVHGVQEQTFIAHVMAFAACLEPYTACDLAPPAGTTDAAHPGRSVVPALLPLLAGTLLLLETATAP
A number is an active result; i = inactive.

SMILES	CYP2C9 activ	CYP2C9 inhib	CYP2C19 act	CYP2C19 inh	PLAP act
COc1ccc(-c2nnn(Cc3nn[nH]n3)n2)cc1OC	i	57.9	i	i	i
CCC(C)NC(=O)CSc1nnc(-c2ccoc2C)n1CC1CCCO1 (stereo not drawn)	i	i	i	i	i
Cc1cc(NC(=O)c2ccco2)ncc1NC(=O)CCc1ccccc1	i	i	i	i	i
COC(=O)c1cn(C(=O)OC)c2ccccc12	i	i	i	i	i
CC(C)[C@H](NC(=O)c1ccccc1)C(=O)OCC(=O)c1ccc2c(c1)NC(=O)CO2	i	i	i	52	i
CC(C)CC(=O)N1CCN(Cc2ccc3c(c2)OCO3)CC1	i	i	i	i	i
CSCC[C@H](NC(=O)OC(C)(C)C)C(=O)N1CCC(C(=O)N[C@H](C(=O)O)C(C)C)CC1	i	i	i	i	i
COc1ccccc1CCNC(=O)CCn1c(=O)oc2ccccc21	i	i	i	83	i
Cc1ccc(S(=O)(=O)CC2CSc3nc4ccccc4n32)cc1 (stereo not drawn)	i	53.7	i	67.9	i
N=c1c2c(-c3ccccc3)c(-c3ccccc3)n(Cc3ccco3)c2ncn1Cc1ccccc1	i	i	i	i	i
COc1cc(C(N)=O)cc(Br)c1OC	i	i	i	i	i
O=C(O)CSCC(=O)Nc1cc(C(F)(F)F)ccc1Cl	i	i	i	i	i
CCc1cc2cc3c(cc2nc1SCC(=O)Nc1nnc(C)s1)OCCO3	i	59	i	i	i
CC1CCN(C(=O)Cn2c(SCC(=O)Nc3nccs3)nc3ccccc32)CC1	i	78.7	i	80.7	i
O=C(Cn1ncc2c1-c1ccccc1OC2)Nc1ccc(S(=O)(=O)N2CCCCC2)cc1	i	68.2	i	i	i
COc1ccc(C(=O)NCCn2cc(SCC(=O)N3CCOCC3)c3ccccc32)cc1	i	i	i	i	i
CCN(CC)S(=O)(=O)c1ccc(NC(=O)CCC2CCCCC2)cc1	i	92.7	i	78.2	2.9
Cc1ccc(S(=O)(=O)c2c(C)nn(C(C)(C)C)c2OC(=O)C(C)(C)C)cc1	i	i	i	i	i
COc1cc(C(=O)O)cc(Br)c1OC1CCCC1	i	i	i	i	i
CCOC(=O)c1sc(NC(=O)c2cc3n(n2)C(C(F)(F)F)CC(c2ccccc2)N3)c(C(=O)OCC)c1C (stereo not drawn)	i	i	i	i	i
CN(C)C1NC(=O)c2cc(-c3ccccc3)sc2N1 (stereo not drawn)	i	i	i	i	i
COc1ccc(C(=O)Nc2ccc3c4c(cccc24)CC3)cc1	2.2	i	i	i	i
COc1ccc(NC(=O)CC#N)cc1OC	i	i	i	i	i
COc1ccc(Oc2cc(C(F)(F)F)cnc2C(N)=O)cc1	i	i	i	67	i
Cc1cc(N2CCOCC2)nc2ccc(NC(=O)CCC(=O)N3CCCC(C)C3)cc12 (stereo not drawn)	i	i	i	i	i
SMILES	CYP2C9 activ	CYP2C9 inhib	CYP2C19 act	CYP2C19 inh	PLAP act
Cc1cccc(C(=O)N/N=C/c2ccc(OC3CSC3)cc2)c1	i	i	i	i	i
COc1ccc(Nc2sc(C(=O)c3ccc(Cl)cc3)c(N)c2C(=O)Nc2ccccc2OC)cc1	i	76.5	i	i	i
CC(C)c1ccc(C2NC(C(=O)O)CS2)cc1 (stereo not drawn)	i	i	i	i	2
O=C(c1cn[nH]c1)c1cc(F)ccc1O	i	i	i	i	i
O=C(c1ccccc1)c1ccccc1N/C=C/c1nnnn1-c1ccccc1	i	i	i	73	i
COc1ccccc1-n1c(=S)sc2c(=O)n(Cc3ccco3)c(SC)nc21	i	76	i	64	i
Cc1ccc(C)n1/N=C1/NC(=O)CS1	i	i	i	i	i
CCOC(=O)C1=C(N)n2c(s/c(=C\c3cccnc3)c2=O)=C(C(=O)OCC)C1c1cccnc1 (stereo not drawn)	i	69.6	i	62.7	i
Cc1ccc(NC(=O)c2c(C(F)(F)F)nn(C)c2SCc2cccc(C(F)(F)F)c2)cc1C	i	91.9	i	i	i
CCCc1nnc(NC(=O)CSc2ncn[nH]2)s1	i	i	i	i	2.7
O=C(Nc1c(-c2ccccc2)nc2sccn12)c1ccccc1	i	74	i	79	i
C=CCN=C1SCC(=O)N1S(=O)(=O)c1ccccc1	i	i	i	i	i
CC(C)C[C@H](NC(=O)OC(C)(C)C)c1nnc(SCc2ccccc2)o1	i	65	i	74	i
Cc1sc(NC(=O)CN(Cc2ccc(F)cc2)C(=O)C(C)C)c(C(N)=O)c1C	i	i	i	51.4	i
O=C(NC(C(=O)c1ccccc1)N1CCOCC1)c1ccccc1 (stereo not drawn)	i	90.8	i	78.9	i
CCCSc1nc(SCC(=O)NCc2ccccc2)c2c3c(sc2n1)COC(C)(CC)C3 (stereo not drawn)	i	i	i	i	i
CCCC(=O)N(Cc1cc2cccc(C)c2[nH]c1=O)c1ccccc1OC	i	i	i	i	i
O=C(Cc1ccccc1)NC(Nc1ccccc1)C(Cl)(Cl)Cl (stereo not drawn)	i	73	i	82	i
CCOc1ccccc1-c1cc(-c2ccccc2)nc2c1c(=O)n(C)c(=O)n2C	i	i	i	i	i
N/C(=N\OC(=O)c1ccc(Cl)c(Cl)c1)c1ccccn1	i	i	i	i	i
COC(=O)c1ccc(-c2nc(-c3cccs3)no2)cc1	i	i	i	91	i
COc1ccccc1NC(=O)NS(=O)(=O)c1ccc(C)cc1	i	i	i	i	i
COc1ccccc1C(=O)Oc1cc(N)n(S(=O)(=O)c2ccc(C)cc2)n1	i	81	i	i	i
COc1ccc(Cl)cc1NC(=O)c1ccco1	4.2	i	i	i	i
CC(=O)Nc1ccc(SCC(=O)c2cc(C)n(CC(F)(F)F)c2C)cc1	i	58	i	93	i
SMILES	CYP2C9 activ	CYP2C9 inhib	CYP2C19 act	CYP2C19 inh	PLAP act
COc1cc(N=c2ssnc2Cl)c(OC)cc1Cl	i	78	i	i	i
CC(C)(C)C(=O)Cn1ncc(NC2CC2)c(Br)c1=O	i	i	i	62	i
O=C(CSc1nnc(CCc2ccccc2)n1-c1ccc(Cl)cc1)NCc1ccccc1	i	89	i	84	i
COc1ccc(C(=O)NCCn2cc(SCC(=O)Nc3cc(C)on3)c3ccccc32)cc1OC	i	i	i	56	i
O=C(CSc1ccc2c(c1)OCCO2)Nc1ccc(Cl)cn1	i	i	i	71.0	i
Cc1csc2c(C#N)c(=O)c3c(n12)CCC3	i	i	i	i	i
Cc1cc(NC(=O)CSc2cn(CCNC(=O)c3ccc(Cl)cc3)c3ccccc23)no1	i	i	i	i	i
COc1cccc(/C=N/NC(=O)CC(=O)NCCc2ccc(OC)c(OC)c2)c1	i	i	i	i	i
COc1cc2c(cc1NC(=O)c1ccncc1)oc1ccccc12	i	91	i	58	i
